Hits are enriched below; roughly 8.1% of the tested compounds scored in any of these assays.
PD-1 reversal: activators reversing PD-1 mediated T-cell inhibition, primary screen, luminescence, primary human CD4 T cells, PD-L1 beads; CellTiter-Glo 96 h; activation, % (test concentration not listed); 29,000 tested, under 10 active; AID 2316, 2010; call rule not given here;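 further: 0% = median vehicle wells and 100% = positive control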
MITF inh: inhibitors of MITF, primary screen, MITF inhibitor project, cell-based, luminescence | TRPM1 promoter luciferase, 24 h | inhibition, % (no concentration beside the values) | hit rate 0.28% among 37,000; in the data active means inhibition above about 85%; inconclusive means no clear call, values can overlap the other calls; inactive means below about 68%;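 further: human melanocyte line stably carrying TRPM1 promoter luciferase reporter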
NOMO-1 viab: NOMO-1 AML cell viability reduction, primary screen, STK33 inhibitor project, CellTiter-Glo luminescence. NOMO-1 AML viability, 72 h. inhibition, % (concentration not given with the values). hit rate 7.5% among 37,000. AID 2330, 2010; in the data active means inhibition above about 80%; inconclusive means no clear call, values can overlap the other calls
Hedgehog inh: Hedgehog pathway signaling inhibitors, primary screen, luminescence, Shh-LIGHT2 cells, Gli-luciferase | Shh-LIGHT2 Gli-luciferase reporter, 30 h | inhibition, % (concentration not given with the values) | hit rate 2.1% among 22,000;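 active means mean inhibition across valid replicates above about 65%, limit read from the data; inconclusive means mean under the limit, yet half or more replicates past it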;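 further: pathway switched on by Shh-conditioned medium diluted 1 in 25 in low serum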
The depositor's hits bear a star; ? = inconclusive; . = not tested or not shown.

SMILES	PD-1 reversal	MITF inh	NOMO-1 viab	Hedgehog inh
CCC(C)C(=O)OCC1(c2ccc(C)cc2OC(=O)C(C)C)CO1 (stereo not given)	-9.0	2.5	117.7*	-17.6
CC(C)(C)NS(=O)(=O)c1ccc(OCC(=O)N2CCOCC2)cc1	1.8	-3.6	25.9	.
Cc1nn(C)c(C)c1CN(C)C(=O)c1cc2nc(-c3ccc(Cl)cc3)cc(C(F)(F)F)n2n1	-1.5	44.8	36.3	.
C[C@H]1CN([C@@H](C)CO)C(=O)Cc2cc(NC(=O)CCCCCC(=O)Nc3ccccc3N)ccc2O[C@@H]1CN(C)Cc1ccc(Cl)c(Cl)c1	0.3	12.7	92.1*	.
Cc1ccc(S(=O)(=O)Nc2cc(S(=O)(=O)c3ccc(C)cc3)c(O)c3ccccc23)cc1	-3.4	28.6	13.0	.
C[C@@H]1CN([C@H](C)CO)C(=O)c2cccc(NC(=O)c3ccc(-c4nccs4)cc3)c2O[C@@H]1CN(C)Cc1ccc(-c2ccccc2)cc1	.	-12.3	60.5	14.5
C/C=C1\C(O[C@@H]2O[C@H](CO[C@@H]3O[C@H](CO)[C@@H](O)[C@H](O)[C@H]3O)[C@@H](O)[C@H](O)[C@H]2O)OC=C(C(=O)OC)C1CC(=O)OCCc1ccc(O)cc1 (stereo not given in full)	1.3	12.6	3.4	-0.1
C[C@@H]1CN([C@@H](C)CO)C(=O)c2cccc(NC(=O)CCCCCC(=O)Nc3ccccc3N)c2O[C@@H]1CN(C)S(=O)(=O)c1ccc(Cl)cc1	-0.8	11.7	121.1*	.
C[C@@H]1CN([C@H](C)CO)C(=O)Cc2cc(NC(=O)Nc3ccc(C(F)(F)F)cc3)ccc2O[C@@H]1CN(C)Cc1ccccc1	-3.2	24.4	118.2*	27.8
c1ccc(-c2nc(C34CC5CC(CC(C5)C3)C4)co2)cc1	-0.5	-23.4	99.2*	-28.7
O=C(NC1CCN(C(=O)C2CCC2)CC1)C1CCCCC1	-0.4	-12.8	8.1	-0.8
C[C@@H]1CN([C@H](C)CO)C(=O)c2cc(NS(=O)(=O)c3ccccc3)ccc2O[C@@H]1CN(C)Cc1ccc(-c2ccccc2)cc1	-0.1	12.1	121.3*	1.5
COCCCNc1ncnc(N)c1[N+](=O)[O-]	1.1	-55.3	-10.2	.
CC1CC(=O)[C@]2(C)CC[C@]3(C)C(C(=O)C(O)C4[C@@]5(C)CC[C@H](O)C(C)(C(=O)O)C5CC[C@]43C)C2C1C (stereo not given in full)	-12.4	58.3	119.2*	81.5*
CC(=O)[C@@]1(O)CC[C@H]2[C@@H]3C[C@H](C)C4=CC(=O)C=C[C@]4(C)[C@@]3(F)[C@@H](O)C[C@@]21C	.	-35.7	-13.2	66.7*
CC(=O)N1c2ccccc2C(=O)C1NC(N)=S (stereo not given)	0.0	-2.7	23.0	.
C[C@@H]1CN([C@H](C)CO)C(=O)c2cccc(NC(=O)CCCCCC(=O)Nc3ccccc3N)c2O[C@@H]1CN(C)S(=O)(=O)c1ccccc1	-0.7	-1.7	47.0	.
C[C@]12CCC3c4ccc(O)cc4CCC3C1CC[C@@H]2O (stereo not given in full)	.	7.8	69.0	73.7*
C[C@@H]1CN([C@H](C)CO)C(=O)c2cc(NC(=O)NC3CCCCC3)ccc2O[C@@H]1CN(C)Cc1ccc(Oc2ccccc2)cc1	-4.2	11.4	63.9	91.2*
C[C@H]1CN([C@@H](C)CO)C(=O)c2cc(NC(=O)NC3CCCCC3)ccc2O[C@H]1CN(C)Cc1ccncc1	1.0	-12.6	100.0*	.
COc1ccc(NC(=O)Nc2ccc3c(c2)CC(=O)N([C@@H](C)CO)C[C@H](C)[C@H](CN(C)Cc2ccc(C(=O)Nc4ccccc4N)cc2)O3)cc1	-2.5	25.8	125.7*	.
C[C@@H]1CN([C@@H](C)CO)C(=O)Cc2cc(NS(=O)(=O)c3ccc(F)cc3)ccc2O[C@@H]1CN(C)Cc1ccc(Oc2ccccc2)cc1	.	39.0	122.2*	30.0
C[C@@H]1CN([C@H](C)CO)C(=O)c2cccc(NC(=O)Nc3ccccc3)c2O[C@H]1CN(C)C(=O)Nc1ccc(C(F)(F)F)cc1	0.1	0.3	24.6	-26.9
O=S(=O)(Nc1cccnc1)c1cccc(S(=O)(=O)c2ccc(Cl)c(Cl)c2)c1	1.1	0.7	-18.6	.
C[C@@H]1CN([C@H](C)CO)C(=O)c2cccc(NC(=O)C3CCOCC3)c2O[C@@H]1CN(C)Cc1ccc(C(=O)Nc2ccccc2N)cc1	0.6	2.5	107.2*	.
CS(=O)(=O)N(CC(=O)Nc1cccc(Cl)c1Cl)c1cc(Cl)c(Cl)cc1Cl	0.6	-55.8	38.3	.
COC(=O)c1cccc(COC(=O)c2cc(=O)[nH]c3ccccc23)c1	.	2.4	15.5	.
COc1cccc(OCC(=O)Nc2cc([N+](=O)[O-])ccc2OC)c1	-3.1	35.4	-13.7	.
COc1ccc(NC(=O)Nc2ccc3c(c2)C(=O)N([C@@H](C)CO)C[C@H](C)[C@H](CN(C)Cc2ccc(Cl)c(Cl)c2)O3)cc1	-0.5	22.8	104.2*	17.0

Screening results (PubChem BioAssay)
